# Data as given in article PMC4336329 (PLoS ONE, 2015).
# Screen size: about 310,000 compounds; about 14,000 (4.5%) showed an effect of 50% or more. The effect is printed as a negative number. Many of the other results were omitted from the sample, so strong results are more common in it than they were.
# Target: human ether-à-go-go-related gene (hERG) potassium channel (human, UniProt Q12809)
# Assay: primary screen, population patch clamp on CHO cells stably expressing hERG; higher = less effect of the substance
# 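Further: peak tail current of the secondary pulse compared with the same well before compound.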
# Chain of human ether-à-go-go-related gene (hERG) potassium channel (Q12809 whole entry, looked up): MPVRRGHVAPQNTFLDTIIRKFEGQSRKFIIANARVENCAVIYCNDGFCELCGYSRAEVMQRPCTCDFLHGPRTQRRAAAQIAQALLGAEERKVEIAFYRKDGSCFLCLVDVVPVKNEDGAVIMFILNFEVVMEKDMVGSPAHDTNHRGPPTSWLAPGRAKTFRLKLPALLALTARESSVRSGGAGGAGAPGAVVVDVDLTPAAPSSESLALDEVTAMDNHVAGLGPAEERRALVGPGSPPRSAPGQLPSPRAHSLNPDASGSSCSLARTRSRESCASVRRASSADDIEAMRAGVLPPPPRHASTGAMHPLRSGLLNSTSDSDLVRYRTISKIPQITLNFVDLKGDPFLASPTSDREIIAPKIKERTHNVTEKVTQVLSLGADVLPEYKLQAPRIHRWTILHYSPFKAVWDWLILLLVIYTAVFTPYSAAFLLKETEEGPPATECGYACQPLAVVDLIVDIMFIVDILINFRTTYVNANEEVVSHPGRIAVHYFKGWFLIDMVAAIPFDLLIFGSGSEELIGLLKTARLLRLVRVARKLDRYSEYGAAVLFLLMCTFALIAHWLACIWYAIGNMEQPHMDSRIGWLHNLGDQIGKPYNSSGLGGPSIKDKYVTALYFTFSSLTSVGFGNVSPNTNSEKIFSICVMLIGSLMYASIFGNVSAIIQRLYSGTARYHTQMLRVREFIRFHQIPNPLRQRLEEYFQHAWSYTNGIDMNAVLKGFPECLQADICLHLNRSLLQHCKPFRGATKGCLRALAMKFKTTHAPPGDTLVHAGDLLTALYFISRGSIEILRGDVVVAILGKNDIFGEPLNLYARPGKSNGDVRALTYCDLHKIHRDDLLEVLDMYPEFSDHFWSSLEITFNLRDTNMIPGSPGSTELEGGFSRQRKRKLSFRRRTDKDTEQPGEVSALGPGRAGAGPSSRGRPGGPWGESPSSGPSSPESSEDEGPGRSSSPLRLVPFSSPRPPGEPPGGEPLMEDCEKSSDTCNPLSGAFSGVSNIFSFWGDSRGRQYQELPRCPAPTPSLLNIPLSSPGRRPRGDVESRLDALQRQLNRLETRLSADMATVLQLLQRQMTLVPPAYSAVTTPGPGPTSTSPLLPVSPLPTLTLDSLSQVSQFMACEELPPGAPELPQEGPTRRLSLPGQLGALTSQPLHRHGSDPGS
row,Compound,"hERG current change (%, negative = inhibition) at 10uM"
1,CCNC(=O)COc1ccc(-c2ccccc2)cc1,-19.4%
2,COc1ccc(N2CCN(Cc3nc4cc(Cl)ccc4c(=O)[nH]3)CC2)cc1,13.4%
3,CCCNS(=O)(=O)c1ccc(OCC(=O)N2CCN(Cc3ccc4c(c3)OCO4)CC2)cc1,-32%
4,O=C(CCCOc1ccccc1)Nc1nncs1,-5.59%
5,COc1ccc(N2C(=O)/C(=C/c3ccc(N(C)C)o3)C(=O)NC2=S)cc1,3.28%
6,N=c1c2c(-c3ccccc3)c(-c3ccccc3)n(Cc3ccco3)c2ncn1Cc1ccco1,-71.2%
7,CCC(=O)N1CCN(c2ccnc3cc(Cl)ccc23)CC1,-63.6%
8,COc1ccc(Cl)c2sc(N(CCN(C)C)C(=O)CCS(=O)(=O)c3ccc(C)cc3)nc12.Cl,-7.51%
9,O=C(CSc1n[nH]c(-c2ccncc2)n1)NCCc1ccccc1,13.2%
10,CSCCC(NS(=O)(=O)c1ccccc1F)C(=O)Nc1ccncc1 (stereo not shown),-10.8%
11,COc1ccc(C(=O)ON=C2CCN(C)CC2)cc1.Cl,12.8%
12,CN1CCc2c(n(CC(O)CN(CCO)CCO)c3ccccc23)C1=O.Cl (stereo not shown),6.94%
13,CCOc1ccc(-c2nnc(SCc3nc4ccccc4[nH]3)n2N)cc1,-34.3%
14,CCc1ccc(NC(=O)CSc2nc3ccccc3c(=O)n2CCCC(=O)NCCCN2CCOCC2)cc1,-66.6%
15,O=C(c1ccc2c(c1)OCO2)C1CCCN(C2CCN(CCc3ccccc3)CC2)C1 (stereo not shown),-69.3%
16,Cn1cnnc1Sc1cc(N2CCN(S(=O)(=O)c3ccc(Cl)c(Cl)c3)CC2)ccc1[N+](=O)[O-],-10.6%
17,COC(=O)C1C(=O)C2=C(CC1C)Nc1ccccc1NC2c1ccc(C)s1 (stereo not shown),12.8%
18,COC(=O)c1cc(C(=O)OC)n(Cc2ccc(F)cc2)n1,-12.9%
19,O=C1Nc2ccccc2/C1=C/c1cnc(-c2ccccc2)[nH]1,26.2%
20,O=C(CNC(=O)c1ccccc1)OCC(=O)c1ccc(Cl)s1,0.566%
21,COCCCn1c(C(=O)N2CC(C)OC(C)C2)cc2c(=O)n3ccccc3nc21 (stereo not shown),-9.36%
22,Cc1nonc1OCCN1CCN(c2ccccc2[N+](=O)[O-])CC1.Cl,-37.2%
23,CCN1C(=O)C(CC(=O)Nc2ccc(F)cc2)N(CCc2ccc(OC)cc2)C1=S (stereo not shown),-0.637%

row,Compound,"hERG current change (%, negative = inhibition) at 10uM"
1,COc1cccc2c(Cl)c(CCCl)c(C)nc12,10.2%
2,COc1ccc(N2CCN(C(=O)c3ccc4c(c3)[nH]c(=S)n3c5ccccc5nc43)CC2)cc1,16.7%
3,O=c1[nH]c(CN2CCN(C/C=C/c3ccccc3)CC2)nc2ccccc12,-65.2%
4,Cc1cc(C(=O)OCC(=O)NC2CCCCC2)c(C)o1,9.12%
5,O=c1c2ccccc2c2ccccc2c(=O)n1Cc1ccco1,3.47%
6,O=C(c1ccc(=O)oc1)N1CCC(C(O)(c2ccccc2)c2ccccc2)CC1,-29.2%
7,O=C(O)C(=O)O.O=C(c1ccccc1)N1CCN(C2CCCCCC2)CC1,-28.8%
8,CCOC(=O)c1[nH]ncc1CN1CCCC(C(=O)c2cccc(OC(C)C)c2)C1 (stereo not shown),-42.1%
9,COC(=O)c1ccc(-n2c(C)cc(C(=O)CSc3cccc[n+]3[O-])c2C)cc1,21.2%
10,CCN(CC)CC(C)OC(=O)c1cc(OC)c(OC)c(OC)c1.Cl (stereo not shown),-11.5%
11,CC12CCC(C(=O)NCCN3CCCCC3)(CC1=O)C2(C)C (stereo not shown),-2.12%
12,Cc1ccc(NC(=O)COC(=O)c2ccc(F)cc2Cl)c(Br)c1,14.1%
13,O=C(NCCCN1CCOCC1)C1Nc2ccc(OC(F)(F)F)cc2C2C=CCC12 (stereo not shown),-18.9%
14,Cc1ccccc1-n1cnnc1SCC(=O)N1CCN(c2ccccc2)CC1,-57.7%
15,O=C(COc1ccc(S(=O)(=O)N2CCOCC2)cc1)N1CCOCC1,10.6%
16,COc1ccc(C(=O)N2CCN(Cc3ccc(OC)c(OC)c3)CC2)cc1.O=C(O)C(=O)O,0.702%
17,CCn1c(COc2ccc(Cl)cc2)nnc1SCc1ccc(C#N)cc1,-70.5%
18,Cc1cc(C)cc(-n2nnc(C(=O)NCc3ccco3)c2N)c1,-29.8%
19,COc1ccc(OCC(=O)N2CCN(C(=O)c3ccco3)CC2)cc1,-32.3%
20,C=C(C)Cn1c(-c2ccc(OC)cc2)nc2ccccc21,-23.4%
21,Cc1ccc(C(=O)NCCN2CCOCC2)cc1S(=O)(=O)N1CCCCC1,-20.7%
22,O=C(CCN1C(=O)/C(=C/c2ccc(F)cc2)SC1=S)NCCCn1ccnc1,-63.6%
23,COc1cccc(C2=CC(c3cccs3)n3nnnc3N2)c1 (stereo not shown),14.5%

row,Compound,"hERG current change (%, negative = inhibition) at 10uM"
1,CCOC(=O)N1CCN(C(=O)C(CC(C)C)NS(=O)(=O)c2ccc3c(c2)oc(=O)n3C)CC1 (stereo not shown),-12.4%
2,Cc1cccc2sc(N(CCCN(C)C)C(=O)CCc3ccccc3)nc12.Cl,-54.1%
3,COc1ccc(OC)c(N(CC(=O)NCc2ccccc2)S(=O)(=O)c2ccc(OC)c(OC)c2)c1,18.3%
4,Nc1c(C(=O)Nc2ccccc2F)sc2nc(-c3cccnc3)ccc12,20.9%
5,COc1ccc(NS(=O)(=O)c2ccc(O)c(NC(=O)c3ccc(S(=O)(=O)N4CCCCCC4)cc3)c2)cc1,1.73%
6,CC(C)NC(=S)N1CCN(C(c2ccccc2)c2ccccc2)CC1,-34.7%
7,CCOC(=O)Cn1c(C)nc2c(C(=O)OCC)sc(C)c2c1=O,-5%
8,Cc1ccc(C(=O)N/C(=C/c2cccc([N+](=O)[O-])c2)C(=O)NC(C)C)cc1,-51.8%
9,COc1ccc(-c2nnc(CSc3nc4ccccc4c(=O)n3CC3CCCO3)o2)cc1OC (stereo not shown),-49%
10,O=C(CCCn1c(=O)[nH]c2cc(Cl)ccc2c1=O)NCCCN1CCCC1,14.6%
11,O=C(N/N=C/C=C/c1ccccc1)C1CC1(c1ccccc1)c1ccccc1 (stereo not shown),-1.54%
12,Cc1cccc(CN(C(=S)Nc2c(C)cccc2C)c2cccnc2)c1,-9.13%
13,COc1ccc(CN(C)CC(=O)Nc2ccc(SC(F)F)cc2)cc1OC,-76.2%
14,CCOc1ccc2nc(N3CCCC(C(=O)NC4CCCC4)C3)sc2c1 (stereo not shown),-0.903%
15,NC(N)=N/N=C/c1cn(-c2ccccc2)nc1-c1cccs1.O=[N+]([O-])O,-62.1%
16,N#C/C(C(=O)NCc1ccccc1)=C1/N=C(NC(=O)c2ccco2)c2ccccc21,10.3%
17,COCCN(C(=O)c1ccc(NC2CC2)c([N+](=O)[O-])c1)c1c(N)n(CC(C)C)c(=O)[nH]c1=O,-5.42%
18,Cc1ccc(-c2noc(CN3CCN(c4ccccc4F)CC3)n2)cc1,8.71%
19,CC(C)O.CCc1nnc(NS(=O)(=O)c2ccc(NC(=O)C(c3ccccc3)c3ccccc3)cc2)s1,2.36%
20,CCc1ccccc1NC(=O)CN1CCN(C(=O)c2cccc(-n3cnnn3)c2)CC1,-65%
21,COc1cccc(-c2nc3ccc(O)cc3c(=O)o2)c1,1.21%
22,O=C(COc1ccccc1)N(Cc1cccs1)C1CCS(=O)(=O)C1 (stereo not shown),-17.4%
23,O=C(CSc1nnc(CNC(=O)c2ccccc2)o1)c1ccc(Cl)cc1,-30.3%

row,Compound,"hERG current change (%, negative = inhibition) at 10uM"
1,O=C(c1ccccc1F)N1CCN(c2ccccc2F)CC1,-2.08%
2,CCCCc1cc(=O)oc2cc(C)cc(OC(C)C(=O)NCc3ccncc3)c12 (stereo not shown),-36%
3,CC(C)(C)OC(=O)NNC(=O)NC12CC3CC(CC(C3)C1)C2,-4.97%
4,N/C(Cc1ccc(Cl)cc1Cl)=N\OC(=O)Cc1ccccc1,7.08%
5,O=C(N/C(=C/c1ccccc1)C(=O)N1CCCCC1)c1ccc(Br)o1,-7.64%
6,O=C(COC(=O)CCNS(=O)(=O)c1ccc2c(c1)OCCO2)NC1CCCc2ccccc21 (stereo not shown),-0.954%
7,COc1ccc(CC[NH+](C)CCCN2CC(c3ccccc3)CC2=O)cc1OC.O=C([O-])C(=O)[O-] (stereo not shown),-71.1%
8,CC1(CCC(=O)N2CCCC(N3CCN(c4ccc(F)cc4)CC3)C2)CC1 (stereo not shown),-64.7%
9,CCCCOc1cc(C(=O)NCCN(CC)CC)c2ccccc2n1,-65.9%
10,COc1ccc(NC(=O)COc2coc(CN3c4ccccc4CC3C)cc2=O)cc1 (stereo not shown),5.06%
11,Cl.Fc1ccccc1C(c1nnnn1Cc1ccc2c(c1)OCO2)N1CCN(Cc2ccco2)CC1 (stereo not shown),-56.4%
12,COCCCNC(=O)/C=C/c1ccc(OCc2c(F)cccc2Cl)cc1,-1.25%
13,O=C(COc1ccccc1)N(Cc1nnc(-c2ccccc2Cl)o1)C1CC1,-15%
14,CCOC(=O)N1CCN(c2c(N3CCN(c4ccc(OC)cc4)CC3)c(=O)c2=O)CC1,-46.6%
15,COc1ccc(N(CC(=O)Nc2cccc(SC)c2)S(C)(=O)=O)cc1,-12.5%
16,Cc1ccc(CCC(=O)Nc2ncc(Cc3cccc(Cl)c3Cl)s2)o1,51.7%
17,N#Cc1ccc(COC(=O)c2cnc(Cl)c(Cl)c2)cc1,8.12%
18,CCCCOc1ccc([N+](=O)[O-])cc1C(=O)O,24.9%
19,CCOc1ccc(CN2CCC(n3nccc3NC(=O)CCCc3ccccc3)CC2)cc1,-78.2%
20,O=C(NCCCNC(=O)C(F)(F)C(F)F)C(F)(F)C(F)F,6.91%
21,O=S(N1CCCCC1)C12CC3CC(CC(C3)C1)C2 (stereo not shown),-6.95%
22,Cc1cc(NC(=O)CN2CCCCC2)n(-c2ccccc2)n1,6.65%
